Assay results taken from PubChem BioAssay (NCI).
This is part of a sample that, as a whole, favours compounds with a hit. Of some 83,000 tested, about 20% had one in any assay.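 Each cell line was grown in a 96-well plate and treated with one concentration of compound for 48 hours. Values below 10 were considered active.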 A number with no mark means an inactive call. The source made the active and inactive calls.

Experiments:
Experiment in all cases: NCI-60 one-dose screen, 48 h (100 = growth as untreated, 0 = no growth, -100 = all killed)
Conditions in all cases: 10 µM unless noted
T-47D breast = test system: T-47D breast
BT-549 breast = test system: BT-549 breast
MDA-MB-435 melanoma = test system: MDA-MB-435 melanoma
SW-620 colon = test system: SW-620 colon
MCF7 breast = test system: MCF7 breast
HCT-116 colon = test system: HCT-116 colon
HCC-2998 colon = test system: HCC-2998 colon
KM12 colon = test system: KM12 colon

Compound	growth (T-47D breast)	growth (BT-549 breast)	growth (MDA-MB-435 melanoma)	growth (SW-620 colon)	growth (MCF7 breast)	growth (HCT-116 colon)	growth (HCC-2998 colon)	growth (KM12 colon)
CCc1cccc(CC)c1NC(=O)c1sc2nc3c(cc2c1N)CCCC3	64.3%	74.8%	7.29% (active)	70.8%	42.5%	71%	95.4%	70%
CCCCC[C@H]1C/C=C2/C(=O)C(Cl)=C[C@@H]2C/C=C\CCCC(=O)O1	-33.7% (active)	-77.3% (active)	-48.2% (active)	-48.8% (active)	0.987% (active)	-86.9% (active)	-68.7% (active)	-33.9% (active)
Cc1nnc2nc(N)[nH]n2c1=O	96.1%	99.6%	113%	107%	97.9%	101%	102%	96%
Cc1cccc(C)c1NCc1nc(-c2ccccc2)n[nH]1	87.8%	94.8%	101%	109%	88.2%	98.7%	101%	103%
COc1ccc(-c2cc(-c3c(C)oc4cc5occc5c(OC)c4c3=O)nc(N)c2C#N)cc1OC	41.2%	70.8%	17.6%	57.5%	24.8%	53.7%	98%	59.6%
COc1ccc(C2(Cl)c3ccccc3N(c3ccccc3)c3ccccc32)cc1	5.67% (active)	11.3%	-60.9% (active)	0.491% (active)	-6.13% (active)	-37.7% (active)	-15.6% (active)	6.64% (active)
COc1ccc2c(c1)c(-c1nc(-c3c[nH]c4ncccc34)cs1)cn2CCCN1CCCCC1	66.1%	67.5%	-84.6% (active)	-43.3% (active)	10% (active)	25.9%	88.5%	47.3%
Cn1cc(-c2csc(-c3cn(C(=O)OC(C)(C)C)c4ccc(Br)cc34)n2)c2cccnc21	74.3%	103%	102%	90.4%	81.5%	67.4%	101%	101%
CC(=O)Nc1cc(F)cc(C(F)(F)F)c1Cl	96.7%	95.8%	99.3%	95.2%	91.5%	94.1%	98.4%	96.3%
Cc1cc2nc3c4cc(O)ccc4n(CCN(C)C)c3nc2cc1C	4.84% (active)	15.8%	3.8% (active)	3.53% (active)	-10.1% (active)	-0.74% (active)	-22.5% (active)	10.2%
COc1cc(NC(C)CN(CC(C)C)C(C)C)c2ncccc2c1 (stereo not drawn)	31%	108%	114%	92.9%	43%	88.6%	103%	93.2%
Nc1c(C(=O)Nc2cccc3ccccc23)sc2nc3c(cc12)CCCC3	55.7%	64.6%	-63.1% (active)	31%	20.6%	20.7%	26.7%	26.7%
Fc1ccc2[nH]cc(-c3nc(-c4c[nH]c5ncccc45)cs3)c2c1	47.3%	20.6%	62.1%	47.2%	30.3%	26.2%	84.4%	38.9%
CCOC(=O)C1OC1(c1ccccc1)c1ccccc1 (stereo not drawn)	110%	110%	104%	105%	105%	107%	117%	94.3%
CCN(CC)CCCCCNc1cc(OC(=O)c2ccccc2)cc2cccnc12	76.6%	97.2%	53.6%	80.8%	134%	44.5%	104%	81.3%
Cc1nc([P+](c2ccccc2)(c2ccccc2)c2ccccc2)c(Sc2sc(-c3ccccc3)nc2[P+](c2ccccc2)(c2ccccc2)c2ccccc2)o1	4.85% (active)	-0.458% (active)	-9.1% (active)	9.8% (active)	8.1% (active)	3.77% (active)	15.2%	-0.528% (active)

Compound	growth (T-47D breast)	growth (BT-549 breast)	growth (MDA-MB-435 melanoma)	growth (SW-620 colon)	growth (MCF7 breast)	growth (HCT-116 colon)	growth (HCC-2998 colon)	growth (KM12 colon)
C=C(C)[C@@H]1CC[C@]2(C(=O)O)CC[C@]3(C)[C@H](CC[C@@H]4[C@@]5(C)C/C(=C/c6cccc(I)c6)C(=O)C(C)(C)[C@@H]5CC[C@]43C)[C@@H]12	4.75% (active)	35.3%	32.1%	17.9%	19.6%	5.1% (active)	28.8%	15.1%
COc1cc(-c2cc3ncccc3c3nc(OCCN(C)C)c4cccnc4c23)cc(OC)c1OC	37%	41.6%	18.1%	17.4%	3.86% (active)	-21.8% (active)	17.1%	18.7%
CN1CCN(c2ccc3nc(-c4[nH]ncc4Nc4ncnc5c4OCCCN5)[nH]c3c2)CC1	-27.4% (active)	-74.2% (active)	-80.1% (active)	-58.1% (active)	-57.2% (active)	-11.8% (active)	-84.2% (active)	-72.7% (active)
Cn1c2c(c3ccc(Cl)cc31)-n1cccc1C2=O	95.2%	92.6%	112%	93.7%	74.2%	76.9%	101%	100%
Cn1c(=O)c2c(ncn2CCC(=O)Nc2ccc(F)cc2)n(C)c1=O	94.1%	90.3%	110%	106%	100%	87.7%	115%	103%
Cc1ccc(-c2ccc(Nc3ccccc3)nn2)cc1S(N)(=O)=O	84.2%	80.6%	8.3% (active)	51.7%	78.1%	79%	59.8%	39.3%
C=C(C)[C@@H]1CC[C@]2(C(=O)N3CCN(C)CC3)CC[C@]3(C)[C@H](CC[C@@H]4[C@@]5(C)C/C(=C/c6ccc(C(F)(F)F)cc6)C(=O)C(C)(C)[C@@H]5CC[C@]43C)[C@@H]12	79.9%	102%	97.2%	99.5%	87.5%	89.8%	107%	97%
Cn1cc(-c2csc(-c3cn(CCCN4CCCCC4)c4ccccc34)n2)c2cccnc21	92.5%	72.7%	-87.7% (active)	-65.3% (active)	-77.2% (active)	-95% (active)	99%	-62.8% (active)
COc1ccc(-c2nc3ccccn3c2-c2nc3ccc(Cl)cc3[nH]2)cc1	75%	94.4%	86.9%	88.4%	79.6%	93.5%	97.6%	86.4%
COc1cc(-c2cc3ncccc3c3nc(N)c4cccnc4c23)cc(OC)c1OC	35%	27.6%	-33.7% (active)	23.9%	21.7%	9.87% (active)	40.2%	30.8%
CCCCC[C@H]1C/C=C2/C(=O)C(Cl)=C[C@@H]2C/C=C\CCCC(=O)O[C@@H](CCCCC)C/C=C2/C(=O)C(Cl)=C[C@@H]2C/C=C\CCCC(=O)O1	-20.3% (active)	-52.7% (active)	-16.1% (active)	-41.6% (active)	-42.1% (active)	-98.7% (active)	-88.6% (active)	-73% (active)
CCCCCC1CCCCN1C(=O)OCC (stereo not drawn)	92.4%	98.1%	115%	105%	99.3%	93.6%	94.4%	110%
CC/C=C\C[C@H]1CC=C2C(=O)C=C[C@@H]2CC=CCCCC(=O)O[C@@H](CCCCC)CC=C2C(=O)C=C[C@@H]2CC=CCCCC(=O)O[C@@H](CCCCC)CC=C2C(=O)C=C[C@@H]2CC=CCCCC(=O)O[C@@H](CCCCC)CC=C2C(=O)C=C[C@@H]2CC=CCCCC(=O)O1	29.5% [7.9 µM]	-17.3% [7.9 µM] (active)	-23.1% [7.9 µM] (active)	9.77% [7.9 µM] (active)	20.4% [7.9 µM]	-53.6% [7.9 µM] (active)	88.6% [7.9 µM]	21.1% [7.9 µM]
CC1(C)C(=O)/C(=C\c2ccco2)C[C@]2(C)[C@H]3CC[C@@H]4[C@@H](C(=O)/C=C/c5ccco5)CC[C@@]4(C)[C@]3(C)CC[C@@H]12	35%	95.7%	4.33% (active)	71.1%	62%	61.8%	108%	101%
Brc1ccc2c(c1)c(-c1nc(-c3c[nH]c4ncccc34)cs1)cn2CCCN1CCCCC1	45%	72.8%	-84% (active)	-63.5% (active)	-68.1% (active)	-62.7% (active)	34.8%	14.5%
